Outcome and AC50 data for 24 molecules are collected here from PubChem BioAssay (EPA / NIEHS).

Details in all cases: mRNA level, 48 h; actives raise or lower the signal
Read-out in assay [1]: MYC, MYC (gene 4609)
Kind of assay: LTEA_HepaRG_MYC: Life Technologies and Expression Analysis (LTEA) Assay for MYC using HepaRG (AID 2283518). In outline: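 Differentiated HepaRG cells exposed 48 h in serum-free induction medium to 8 concentrations (top 100 uM, half-log steps; 0.5% DMSO), duplicate. MYC mRNA measured by Fluidigm qRT-PCR, normalized to ACTB, GAPDH, POLR2A; bidirectional fit versus DMSO.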

Read-out in assay [2]: matrix metalloproteinase-3 (MMP3), MMP3 (gene 4314)
Kind of assay: LTEA_HepaRG_MMP3: Life Technologies and Expression Analysis (LTEA) Assay for matrix metalloproteinase-3 (MMP3) using HepaRG (AID 2283519). In outline:
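qRT-PCR read-out of MMP3 mRNA (normalised to three housekeeping genes) in HepaRG liver cells after 48 h chemical exposure; 8-point half-log series, top 100 uM, 0.5% DMSO vehicle. Bidirectional curve fitting against DMSO baseline.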

Read-out in assay [3]: Paternally Expressed 10 (PEG10), PEG10 (gene 23089)
Kind of assay: LTEA_HepaRG_PEG10: Life Technologies and Expression Analysis (LTEA) Assay for Paternally Expressed 10 (PEG10) using HepaRG (AID 2283520).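 On AC50: PEG10 transcript by qRT-PCR normalised to ACTB GAPDH and POLR2A.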 The method in brief:
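Human HepaRG cultures are dosed for 48 h across an eight-point half-log series starting at 100 uM, with 0.5% DMSO as vehicle and baseline. Gain or loss of PEG10 transcript is measured by qRT-PCR and fitted in both directions.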

Read-out in assay [4]: Nuclear factor NF-kappa-B p105 subunit (Homo sapiens) (UniProt P19838)
The assay is described as follows: LTEA_HepaRG_NFKB1: Life Technologies and Expression Analysis (LTEA) Assay for Nuclear Factor Kappa B Subunit 1 (NFKB1) using HepaRG (AID 2283521).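 On Outcome: TaqMan qRT-PCR transcript normalised to ACTB GAPDH and POLR2A housekeeping genes.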 The method in brief:
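Differentiated human HepaRG cells in serum-free induction medium with 0.5% DMSO were exposed for 48 h to eight half-log concentrations, top 100 uM, in duplicate. NFKB1 mRNA measured by Fluidigm TaqMan qRT-PCR, normalised to ACTB, GAPDH and POLR2A; bidirectional fit versus DMSO.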

Read-out in assay [5]: Protein phosphatase 2A (PPP2R4), PTPA (gene 5524)
The assay is described as follows: LTEA_HepaRG_PPP2R4: Life Technologies and Expression Analysis (LTEA) Assay for Protein phosphatase 2A (PPP2R4) using HepaRG (AID 2283522). In outline: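 Cells were plated, cultured 48 h, switched to serum-free induction medium, then dosed for 48 h (8 points, max 100 uM, 0.5% DMSO). RNA was isolated and PPP2R4 expression measured by TaqMan qRT-PCR.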

Read-out in assay [6]: solute carrier (SLC22A1), SLC22A1 (gene 6580)
Kind of assay: LTEA_HepaRG_SLC22A1: Life Technologies and Expression Analysis (LTEA) Assay for solute carrier (SLC22A1) using HepaRG (AID 2283524).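 On AC50: TaqMan qRT-PCR normalized to ACTB GAPDH and POLR2A housekeeping genes.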 In outline: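 qRT-PCR readout (TaqMan, Fluidigm arrays) of SLC22A1 transcript, normalized to three housekeeping genes; bidirectional curve fit relative to 0.5% DMSO vehicle. Differentiated human HepaRG cells, 48 h chemical exposure, top concentration 100 uM, half-log steps, eight points.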

Read-out in assay [7]: Pyruvate Dehydrogenase Kinase 4 (PDK4), PDK4 (gene 5166)
Kind of assay: LTEA_HepaRG_PDK4: Life Technologies and Expression Analysis (LTEA) Assay for Pyruvate Dehydrogenase Kinase 4 (PDK4) using HepaRG (AID 2283525). In outline:
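HepaRG (human liver line), 48 h chemical exposure, 8-pt half-log CRC top 100 uM, 0.5% DMSO vehicle, duplicates. Readout: TaqMan qRT-PCR of PDK4 mRNA, housekeeping-normalized; gain/loss fit relative to DMSO baseline.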

Read-out in assay [8]: NAD(P)H dehydrogenase [quinone] 1 (NQO1), NQO1 (gene 1728)
Kind of assay: LTEA_HepaRG_NQO1: Life Technologies and Expression Analysis (LTEA) Assay for NAD(P)H dehydrogenase [quinone] 1 (NQO1) using HepaRG (AID 2283526). The method in brief:
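Transcript induction or suppression is quantified by qRT-PCR in human HepaRG liver cells dosed for 48 hours. Eight half-log concentrations topping at 100 uM are used, with 0.5% DMSO as vehicle and baseline.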

Read-out in assay [9]: Phosphatase and tensin (PTEN), PTEN (gene 5728)
Kind of assay: LTEA_HepaRG_PTEN: Life Technologies and Expression Analysis (LTEA) Assay for Phosphatase and tensin (PTEN) using HepaRG (AID 2283523). In outline:
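HepaRG, 48 h exposure, 8-pt half-log series from 100 uM top, 0.5% DMSO vehicle, duplicates. Readout: Fluidigm qRT-PCR of PTEN transcript; housekeeping normalization (ACTB, GAPDH, POLR2A). Gain or loss fitted relative to DMSO baseline.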

Each structure is given as a SMILES string. Activity calls are given as the source filed them. How the source made its calls: active means hit-call score of the fitted dose curve at least 0.9, where 1 is the maximum; inactive means score below 0.9.

Chain of Nuclear factor NF-kappa-B p105 subunit (Homo sapiens) (P19838 whole entry, looked up): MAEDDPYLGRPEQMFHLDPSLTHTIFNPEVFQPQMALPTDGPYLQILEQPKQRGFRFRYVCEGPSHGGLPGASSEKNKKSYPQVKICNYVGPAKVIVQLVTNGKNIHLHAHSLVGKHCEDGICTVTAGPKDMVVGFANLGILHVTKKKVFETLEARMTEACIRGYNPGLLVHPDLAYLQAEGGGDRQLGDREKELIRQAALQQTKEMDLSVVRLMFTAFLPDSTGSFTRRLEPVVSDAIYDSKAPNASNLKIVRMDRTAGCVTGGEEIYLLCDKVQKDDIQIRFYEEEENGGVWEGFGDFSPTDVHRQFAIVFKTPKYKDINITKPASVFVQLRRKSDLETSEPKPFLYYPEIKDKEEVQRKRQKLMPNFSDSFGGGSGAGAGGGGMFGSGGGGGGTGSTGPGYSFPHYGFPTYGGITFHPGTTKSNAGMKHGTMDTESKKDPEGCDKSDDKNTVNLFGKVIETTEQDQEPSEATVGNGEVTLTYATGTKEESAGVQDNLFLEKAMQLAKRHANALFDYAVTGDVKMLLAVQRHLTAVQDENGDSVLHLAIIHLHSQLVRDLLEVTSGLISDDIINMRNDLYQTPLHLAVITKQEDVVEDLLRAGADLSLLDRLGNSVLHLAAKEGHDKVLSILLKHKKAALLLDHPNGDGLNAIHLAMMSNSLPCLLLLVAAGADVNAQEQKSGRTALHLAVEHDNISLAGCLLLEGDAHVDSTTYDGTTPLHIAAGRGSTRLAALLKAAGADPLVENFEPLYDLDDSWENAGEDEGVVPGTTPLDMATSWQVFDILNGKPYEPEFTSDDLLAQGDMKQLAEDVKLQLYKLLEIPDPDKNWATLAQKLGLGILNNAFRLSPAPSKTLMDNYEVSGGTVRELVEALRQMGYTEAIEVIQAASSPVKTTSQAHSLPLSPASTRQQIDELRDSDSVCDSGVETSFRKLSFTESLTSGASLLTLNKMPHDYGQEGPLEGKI

In the case of `Nc1nc(Cl)nc2c1ncn2[C@H]1C[C@H](O)[C@@H](CO)O1`, the call in [1], in assay [4] and in assay [8] was inactive. The AC50 (usually the midpoint of the concentration-response curve, whichever way the signal moves) in [2] is 3.75 µM (active); in [3], 0.636 µM (active); in [5] it was 1.92 µM (active); in assay [6], 0.811 µM (active); in assay [7], 0.452 µM (active).
With `CC(C)COC(=O)CCCCC(=O)OCC(C)C`, the molecule was classed as inactive in assay [1], in assay [2], in assay [4], in assay [5], in [9] and in assay [6]. The molecule was classed as inactive in assay [7] and in assay [8].
In the case of `CC(=O)O`, the outcome in assay [1], in assay [2], in assay [5], in [9], in [6] and in [7] was inactive. For the same molecule, in [8], the result was inactive.
As for `O=Cc1ccccc1C=O`, the result in assay [1], in [2], in assay [5], in [6], in [7] and in assay [8] was inactive.
Turning to `O=C(NS(=O)(=O)/C=C/c1cccs1)c1ccc(F)cc1Br`, the outcome in [1], in [2], in assay [5], in assay [9], in assay [6] and in assay [7] was inactive. The molecule was called inactive in [8]. In addition, the AC50 in assay [3] is 50 µM (active).
`CC(C)c1cccc(C(C)C)c1NC(=O)NS(=O)(=O)c1cc(C(C)(C)O)co1`: the outcome in assay [1], in assay [2], in assay [3], in assay [5], in assay [9] and in assay [6] was inactive. In addition, the molecule was called inactive in assay [7] and in assay [8].
For `CCCCCCCCCC[N+](C)(C)[O-]`, the molecule was classed as inactive in assay [1], in [2], in assay [3], in assay [5], in assay [6] and in [7]. Besides, in assay [8], the molecule was called inactive.
`COC(=O)[C@H]1[C@H]2C[C@@H]3c4[nH]c5cc(OC)ccc5c4CCN3C[C@H]2C[C@@H](OC(=O)c2cc(OC)c(OC)c(OC)c2)[C@@H]1OC`: the figures for the AC50 in assay [1] and in assay [6] were 29.1 µM (active) and 52.8 µM (active), respectively. In addition, the outcome in assay [2], in [5], in assay [7] and in assay [8] was inactive.
With `CC(N)=O`, the outcome in assay [1], in assay [2], in assay [3], in assay [5], in assay [6] and in assay [7] was inactive. Further, the call in [8] was inactive.
As for `Cc1ccc(-c2cc(C(F)(F)F)nn2-c2ccc(S(N)(=O)=O)cc2)cc1`, the AC50 in assay [1] is 67.3 µM (active); in assay [4], 70.2 µM (active); in assay [6], 55.9 µM (active). For the same molecule, the outcome in [2], in [5], in assay [9], in assay [7] and in assay [8] was inactive.
As to `Cc1ccc(C(C)(C)C)c(O)c1`, the call in [1], in assay [2], in assay [4], in assay [5], in assay [9] and in assay [6] was inactive. For the same molecule, the result in [7] and in assay [8] was inactive.
On to `COC(=O)CCC(=O)OC`, for which the result in assay [1], in [2], in assay [4], in assay [5], in assay [9] and in assay [6] was inactive. Further, the outcome in assay [7] and in assay [8] was inactive.
Turning to `CCCCC(CC)COC(=O)CCCCCCCC(=O)OCC(CC)CCCC` (stereo not given), the molecule was classed as inactive in assay [1], in assay [2], in assay [4], in [5], in assay [9] and in assay [7]. Besides, the molecule was classed as inactive in assay [8].
Take `CC(=O)CC(c1ccccc1)c1c(O)c2ccccc2oc1=O` (stereo not given): the molecule was called inactive in [1], in [2], in assay [5], in assay [9], in assay [6] and in [7].
As to `Cn1cnc2c1c(=O)[nH]c(=O)n2C`, the molecule was called inactive in assay [1], in assay [2], in assay [4], in assay [5], in assay [6] and in assay [7]. The call in [8] was inactive.
In the case of `CCCCCCCC(=O)OC`, the molecule was called inactive in assay [1], in assay [2], in assay [4], in assay [5], in [6] and in assay [7]. Further, in assay [8], the molecule was classed as inactive. In assay [9], the AC50 is 12.2 µM (active).
Turning to `CC(=O)OC1CC(C)OC(C)O1` (stereo not given), the molecule was classed as inactive in [1], in assay [2], in assay [4], in [5], in [6] and in assay [7]. For the same molecule, the molecule was classed as inactive in assay [8].
As to `NC=O`, the call in assay [1], in [2], in assay [3], in assay [4], in assay [5] and in assay [6] was inactive. Further, the molecule was classed as inactive in assay [7] and in assay [8].
For the molecule `OCC(O)CO`, the molecule was classed as inactive in assay [1], in assay [2], in [5], in [9], in assay [6] and in assay [7]. The result in assay [8] was inactive. Moreover, in [4], the AC50 is 1.06 µM (active).
Regarding `C#CC(O)C(CC)CCCC` (stereo not given), the call in assay [1], in assay [2], in [4], in assay [5], in [9] and in [6] was inactive. The call in assay [7] and in assay [8] was inactive.
With `CO[C@@H]1COCC[C@@H]1N[C@@H]1CC[C@@](C(=O)N2CCc3ncc(C(F)(F)F)cc3C2)(C(C)C)C1`, the molecule was called inactive in assay [1], in assay [2], in assay [4], in assay [5], in assay [9] and in assay [6]. In addition, the molecule was called inactive in [7] and in [8].
As for `CCCC[C@H]1CN(CC2CCOCC2)C(=O)OC12CCN(C1(C)CCN(C(=O)c3c(C)ncnc3C)CC1)CC2`, the outcome in assay [1], in [2], in [3], in assay [5], in [9] and in assay [6] was inactive. Besides, the molecule was classed as inactive in assay [7] and in [8].
As to `CC1=C(C)S(=O)(=O)CCS1(=O)=O`, the AC50 in assay [1] is 72.6 µM (active); in assay [5], 74.4 µM (active); in [6] it was 82.1 µM (active); in assay [7] it was 62 µM (active). For the same molecule, the molecule was classed as inactive in assay [2], in assay [3], in assay [4] and in [8].
Take `Cc1cc(Cc2ccc(N)c(C)c2)ccc1N`: the molecule was classed as inactive in assay [1], in assay [2], in assay [4], in assay [5], in [9] and in assay [6]. Besides, the molecule was classed as inactive in assay [7] and in assay [8].
